# Measurements from paper PMC8384837, “Expanding the binding specificity for RNA recognition by a PUF domain”.
# Residue numbers refer to the chain shown, from its start.
# What was measured:
# Assay in all cases: yeast three-hybrid, YBZ-1, SC-Leu-His + 0.5 mM 3-AT, 4 days
# Details in all cases: tags: N-Gal4 AD-HA kept; label: inside an RPR1-promoter hybrid RNA with tandem MS2 sites; ssRNA
# PUM1 PUF domain R4-AFP = PUM1 PUF domain R4-AFP (Homo sapiens, UniProt Q14671 828-1176, N971A;H972F;Q975P)
# In short: (§1)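 Pumilio-1 PUF domain libraries, randomized (NNK) at the three base-contacting residues of each repeat, were co-expressed with matching RNA elements from a centromeric plasmid in strain YBZ-1 (LexA–MS2 coat fusion, HIS3 reporter). Transformants were plated on SC-Leu (input) and SC-Leu-His + 0.5 mM 3-AT (selection) for four days, and repeat regions were PCR-amplified and Illumina-sequenced. The interaction score is the log2 change in variant frequency from input to selection, with pseudocount 1 where absent.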
# PUM1 PUF domain R4-VNA = PUM1 PUF domain R4-VNA (Homo sapiens, UniProt Q14671 828-1176, N971V;H972N;Q975A)
# In short: as §1
# PUM1 PUF domain R2-CYP = PUM1 PUF domain R2-CYP (Homo sapiens, UniProt Q14671 828-1176, N899C;Q903P)
# In short: as §1
# PUM1 PUF domain R2-RRS = PUM1 PUF domain R2-RRS (Homo sapiens, UniProt Q14671 828-1176, N899R;Y900R;Q903S)
# In short: as §1
# PUM1 PUF domain R4-SHF = PUM1 PUF domain R4-SHF (Homo sapiens, UniProt Q14671 828-1176, N971S;Q975F)
# In short: as §1
# PUM1 PUF domain R1-SRR = PUM1 PUF domain R1-SRR (Homo sapiens, UniProt Q14671 828-1176, Q867R)
# In short: as §1
# PUM1 PUF domain R1-GVR = PUM1 PUF domain R1-GVR (Homo sapiens, UniProt Q14671 828-1176, S863G;R864V;Q867R)
# In short: as §1
# PUM1 PUF domain R5-PRL = PUM1 PUF domain R5-PRL (Homo sapiens, UniProt Q14671 828-1176, C1007P;Q1011L)
# In short: as §1
# PUM1 PUF domain R5-RKT = PUM1 PUF domain R5-RKT (Homo sapiens, UniProt Q14671 828-1176, C1007R;R1008K;Q1011T)
# In short: as §1
# PUM1 PUF domain R5-RNC = PUM1 PUF domain R5-RNC (Homo sapiens, UniProt Q14671 828-1176, C1007R;R1008N;Q1011C)
# In short: as §1
# PUM1 PUF domain R5-KQT = PUM1 PUF domain R5-KQT (Homo sapiens, UniProt Q14671 828-1176, C1007K;R1008Q;Q1011T)
# In short: as §1
# PUM1 PUF domain R6-SWE = biological target: T1, PUM1 PUF domain R6-SWE (Homo sapiens, UniProt Q14671 828-1176, N1043S;Y1044W;Q1047E)
# T1 sequence: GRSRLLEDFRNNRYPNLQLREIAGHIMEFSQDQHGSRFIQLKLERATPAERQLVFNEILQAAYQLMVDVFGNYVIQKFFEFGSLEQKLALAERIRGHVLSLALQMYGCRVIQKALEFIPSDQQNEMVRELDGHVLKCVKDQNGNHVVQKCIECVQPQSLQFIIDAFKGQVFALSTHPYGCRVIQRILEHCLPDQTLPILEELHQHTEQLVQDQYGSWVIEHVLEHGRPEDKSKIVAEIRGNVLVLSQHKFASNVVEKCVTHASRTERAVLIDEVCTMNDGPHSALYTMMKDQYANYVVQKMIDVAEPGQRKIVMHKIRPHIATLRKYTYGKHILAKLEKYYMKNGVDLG
# In short: as §1
# PUM1 PUF domain R8-RCK = PUM1 PUF domain R8-RCK (Homo sapiens, UniProt Q14671 828-1176, N1122R;Y1123C;Q1126K)
# In short: as §1
# PUM1 PUF domain R6-RFI = biological target: T2, PUM1 PUF domain R6-RFI (Homo sapiens, UniProt Q14671 828-1176, N1043R;Y1044F;Q1047I)
# T2 sequence: T1 sequence with S216R, W217F, E220I
# In short: as §1
# PUM1 PUF domain R6-GYM = biological target: T3, PUM1 PUF domain R6-GYM (Homo sapiens, UniProt Q14671 828-1176, N1043G;Q1047M)
# T3 sequence: T1 sequence with S216G, W217Y, E220M
# In short: as §1
# PUM1 PUF domain R6-FRL = biological target: T4, PUM1 PUF domain R6-FRL (Homo sapiens, UniProt Q14671 828-1176, N1043F;Y1044R;Q1047L)
# T4 sequence: T1 sequence with S216F, W217R, E220L
# In short: as §1
# PUM1 PUF domain R7-GTS = PUM1 PUF domain R7-GTS (Homo sapiens, UniProt Q14671 828-1176, S1079G;N1080T;E1083S)
# In short: as §1
# PUM1 PUF domain R7-KGG = PUM1 PUF domain R7-KGG (Homo sapiens, UniProt Q14671 828-1176, S1079K;N1080G;E1083G)
# In short: as §1
# PUM1 PUF domain R5-SNN = PUM1 PUF domain R5-SNN (Homo sapiens, UniProt Q14671 828-1176, C1007S;R1008N;Q1011N)
# In short: as §1
# PUM1 PUF domain R5-QNG = PUM1 PUF domain R5-QNG (Homo sapiens, UniProt Q14671 828-1176, C1007Q;R1008N;Q1011G)
# In short: as §1
# Chain of PUM1 PUF domain R5-KQT (Q14671 828-1176 C1007K/R1008Q/Q1011T): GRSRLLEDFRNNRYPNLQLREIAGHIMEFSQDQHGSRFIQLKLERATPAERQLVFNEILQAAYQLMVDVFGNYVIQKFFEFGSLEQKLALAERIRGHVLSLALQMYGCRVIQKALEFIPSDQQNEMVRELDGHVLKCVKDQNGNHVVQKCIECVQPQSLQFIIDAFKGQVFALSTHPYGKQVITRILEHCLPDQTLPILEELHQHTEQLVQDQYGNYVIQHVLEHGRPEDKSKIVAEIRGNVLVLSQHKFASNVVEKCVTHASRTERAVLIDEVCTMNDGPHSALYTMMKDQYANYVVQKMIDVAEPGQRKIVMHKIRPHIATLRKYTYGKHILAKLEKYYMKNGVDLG
# Chain of PUM1 PUF domain R4-AFP (Q14671 828-1176 N971A/H972F/Q975P): as the sequence (Q14671 828-1176 C1007K/R1008Q/Q1011T) above, with N144A, H145F, Q148P, K180C, Q181R, T184Q counted along it
sequence,measurement,setting,value
GGCUAGAACUAGUGGAUCCCCCGGCGCCCGGCGGCUCGAGCCCGGGUAAGUGUAUAUAGUCUGCAUGCCGCCGGGCGCCAUGCCUGCAGGUCGACUCUAGAAAACAUG,binding signal,PUM1 PUF domain R4-AFP,5 log2 enrichment (interaction score)
same,binding signal,PUM1 PUF domain R4-VNA,3.11 log2 enrichment (interaction score)
GGCUAGAACUAGUGGAUCCCCCGGCGCCCGGCGGCUCGAGCCCGGGUAAGUGUAAAAAGUCUGCAUGCCGCCGGGCGCCAUGCCUGCAGGUCGACUCUAGAAAACAUG,binding signal,PUM1 PUF domain R2-CYP,5.81 log2 enrichment (interaction score)
same,binding signal,PUM1 PUF domain R2-RRS,1.22 log2 enrichment (interaction score)
GGCUAGAACUAGUGGAUCCCCCGGCGCCCGGCGGCUCGAGCCCGGGUAAGUGUACAUAGUCUGCAUGCCGCCGGGCGCCAUGCCUGCAGGUCGACUCUAGAAAACAUG,binding signal,PUM1 PUF domain R4-SHF,5.41 log2 enrichment (interaction score)
same,binding signal,PUM1 PUF domain R4-AFP,6.13 log2 enrichment (interaction score)
same,binding signal,PUM1 PUF domain R4-VNA,1.65 log2 enrichment (interaction score)
GGCUAGAACUAGUGGAUCCCCCGGCGCCCGGCGGCUCGAGCCCGGGUAAGUGUAAAUCGUCUGCAUGCCGCCGGGCGCCAUGCCUGCAGGUCGACUCUAGAAAACAUG,binding signal,PUM1 PUF domain R1-SRR,3.51 log2 enrichment (interaction score)
same,binding signal,PUM1 PUF domain R1-GVR,3.35 log2 enrichment (interaction score)
GGCUAGAACUAGUGGAUCCCCCGGCGCCCGGCGGCUCGAGCCCGGGUAAGUGUCAAUAGUCUGCAUGCCGCCGGGCGCCAUGCCUGCAGGUCGACUCUAGAAAACAUG,binding signal,PUM1 PUF domain R5-PRL,0.34 log2 enrichment (interaction score)
same,binding signal,PUM1 PUF domain R5-RKT,2.84 log2 enrichment (interaction score)
same,binding signal,PUM1 PUF domain R5-RNC,3.93 log2 enrichment (interaction score)
same,binding signal,PUM1 PUF domain R5-KQT,4.51 log2 enrichment (interaction score)
GGCUAGAACUAGUGGAUCCCCCGGCGCCCGGCGGCUCGAGCCCGGGUAAGUGGAAAUAGUCUGCAUGCCGCCGGGCGCCAUGCCUGCAGGUCGACUCUAGAAAACAUG,binding signal,PUM1 PUF domain R6-SWE,4.47 log2 enrichment (interaction score)
GGCUAGAACUAGUGGAUCCCCCGGCGCCCGGCGGCUCGAGCCCGGGUAAGCGUAAAUAGUCUGCAUGCCGCCGGGCGCCAUGCCUGCAGGUCGACUCUAGAAAACAUG,binding signal,PUM1 PUF domain R8-RCK,2.23 log2 enrichment (interaction score)
GGCUAGAACUAGUGGAUCCCCCGGCGCCCGGCGGCUCGAGCCCGGGUAAGUGUAAAUAGUCUGCAUGCCGCCGGGCGCCAUGCCUGCAGGUCGACUCUAGAAAACAUG,binding signal,PUM1 PUF domain R5-PRL,3.53 log2 enrichment (interaction score)
same,binding signal,PUM1 PUF domain R6-RFI,2.68 log2 enrichment (interaction score)
same,binding signal,PUM1 PUF domain R5-RNC,1.15 log2 enrichment (interaction score)
same,binding signal,PUM1 PUF domain R6-GYM,3.33 log2 enrichment (interaction score)
same,binding signal,PUM1 PUF domain R4-AFP,3.88 log2 enrichment (interaction score)
same,binding signal,PUM1 PUF domain R6-FRL,2.93 log2 enrichment (interaction score)
same,binding signal,PUM1 PUF domain R5-KQT,2.17 log2 enrichment (interaction score)
GGCUAGAACUAGUGGAUCCCCCGGCGCCCGGCGGCUCGAGCCCGGGUAAGUUUAAAUAGUCUGCAUGCCGCCGGGCGCCAUGCCUGCAGGUCGACUCUAGAAAACAUG,binding signal,PUM1 PUF domain R7-GTS,2.61 log2 enrichment (interaction score)
same,binding signal,PUM1 PUF domain R7-KGG,2.69 log2 enrichment (interaction score)
GGCUAGAACUAGUGGAUCCCCCGGCGCCCGGCGGCUCGAGCCCGGGUAAGUGUAAAGAGUCUGCAUGCCGCCGGGCGCCAUGCCUGCAGGUCGACUCUAGAAAACAUG,binding signal,PUM1 PUF domain R2-CYP,2.3 log2 enrichment (interaction score)
same,binding signal,PUM1 PUF domain R2-RRS,2.87 log2 enrichment (interaction score)
GGCUAGAACUAGUGGAUCCCCCGGCGCCCGGCGGCUCGAGCCCGGGUAAGUGUAAAUUGUCUGCAUGCCGCCGGGCGCCAUGCCUGCAGGUCGACUCUAGAAAACAUG,binding signal,PUM1 PUF domain R1-SRR,1.58 log2 enrichment (interaction score)
same,binding signal,PUM1 PUF domain R1-GVR,2.24 log2 enrichment (interaction score)
GGCUAGAACUAGUGGAUCCCCCGGCGCCCGGCGGCUCGAGCCCGGGUAAGUGAAAAUAGUCUGCAUGCCGCCGGGCGCCAUGCCUGCAGGUCGACUCUAGAAAACAUG,binding signal,PUM1 PUF domain R6-SWE,4.09 log2 enrichment (interaction score)
GGCUAGAACUAGUGGAUCCCCCGGCGCCCGGCGGCUCGAGCCCGGGUAAGUGUUAAUAGUCUGCAUGCCGCCGGGCGCCAUGCCUGCAGGUCGACUCUAGAAAACAUG,binding signal,PUM1 PUF domain R5-PRL,4.51 log2 enrichment (interaction score)
same,binding signal,PUM1 PUF domain R5-SNN,4.07 log2 enrichment (interaction score)
same,binding signal,PUM1 PUF domain R5-QNG,2.88 log2 enrichment (interaction score)
same,binding signal,PUM1 PUF domain R5-KQT,2.84 log2 enrichment (interaction score)
